Source: PubChem (National Center for Advancing Translational Sciences (NCATS))
In the library only some 19% were active in any assay of this set; here they are far more common.
KB-V1 MDR tox: KB-V1 MDR subline cytotoxicity; Potency, µM (highest dose often 46.1 µM), actives largely listed as cytotoxic; 3.4% of 400,000 active; KB-V1 MDR cells viability, CellTiter-Glo, 72 h; further: nearly all actives have a fitted effect of over 60% in size
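Potencies derive from concentration-effect curves fitted to normalized luminescence (CellTiter-Glo) of KB-V1 cells treated for 72 h at 37 degrees C in phenol-red-free DMEM containing 10% FBS.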
HT1080NT lethal: kills 2HG-producing HT-1080-NT fibrosarcoma cells. HT-1080-NT fibrosarcoma viability, CellTiter-Glo ATP luminescence, 48 h. Potency, µM (doses to about 46.1 µM), for inactives: at the highest dose activity, negative = less viability, hits mostly cytotoxic. 1.6% of 360,000 active;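 further: NT is the 2HG producing partner of a matched IDH1 knockdown line; 0% = DMSO-treated cells and -100% = media-only wells without cells; nearly all actives have a fitted effect of over 55% in size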
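Viability of the 2HG-overproducing fibrosarcoma line after 48 hours of compound exposure at 37 degrees C was determined by luminescence with CellTiter-Glo, and concentration-effect curves were then fitted and categorized.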
KB-3-1 tox: kills parental KB-3-1 adenocarcinoma cells | KB-3-1 viability, CellTiter-Glo ATP luminescence, 72 h | Potency, µM (titrated, usually from 46.1 µM), actives largely listed as cytotoxic | 1.4% of 400,000 active; further: nearly all actives have a fitted effect of over 60% in size
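Parental KB-3-1 viability, qHTS format: 72 h compound exposure, 37 °C; CellTiter-Glo; media-only wells and DMSO plates as controls; concentration-effect fits on corrected data.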
HT1080 IDH1KD tx: kills HT-1080 cells with IDH1 knockdown. HT-1080 IDH1 knockdown viability, ATP luminescence, 48 h. Potency, µM (series often up to 46.1 µM), inactives show at the highest dose activity, negative = toxicity, most hits filed as cytotoxic. 2% of 360,000 active;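 further: 0% = DMSO wells and -100% = cell-free medium wells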
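IDH1KD HT-1080 cells, 750/well, RPMI + 5% FBS; compound pinned after 2 h settling; 48 h, 37 °C; CellTiter-Glo luminescence; % activity normalised to DMSO and no-cell wells; curves fitted, classed by r2 and efficacy.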
TDP1 cell CPT: growth inhibition of DT40 Tdp1-/-;hTDP1 cells with camptothecin (screen for TDP1 inhibitors); chicken DT40 Tdp1-/-;hTDP1 cells + 20 nM CPT, ATP luminescence, 48 h; Potency, µM (series often up to 46.2 µM), inactives show top-dose activity change, negative = growth inhibition, actives largely listed as inhibitors; 12% of 420,000 active; further: nearly all actives have a fitted effect of over 55% in size
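Chicken DT40 Tdp1-/- cells stably complemented with human TDP1 were seeded at 400 cells/well in medium containing 20 nM camptothecin, exposed to pin-transferred compounds, and grown at 37 °C for at least 48 hr. Viability was read as ATP luminescence.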
TDP1 cell noCPT: qHTS for Inhibitors of human tyrosyl-DNA phosphodiesterase 1 (TDP1): qHTS in cells in absence of CPT; DT40 Tdp1-/- hTDP1 cells, no CPT, ATP luminescence, 48 h; Potency, µM (doses to about 46.2 µM), without a hit: top-dose activity change, negative = growth inhibition, most hits filed as inhibitors; 15% of 420,000 active; AID 686978, 2013; further: nearly all actives have a fitted effect of over 55% in size
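Growth kinetics read by CellTiter-Glo luminescence after ≥48 hr at 37 °C. Cells: DT40 Tdp1-/- stably carrying human TDP1, 400 per well, compound exposure in the absence of CPT (DMSO vehicle).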
Active calls of the source: *; ! = not active in a repeat; [ ] = remark or other dose. The call rests on the fitted dose curve; in most records, active means well fitted curve in the direction sought with a large enough effect; inconclusive means small, poorly fitted or top-dose-only effect, or another doubt; inactive means no such curve, though single readings can be large; an effect the other way counts as inactive or inconclusive. Unless noted, on the % scale 0 is the no-effect control and ±100 the full control effect; potency means the concentration at half of the fitted maximal effect.

How did CN1CCN(c2nc3c(c(=O)n(C)c(=O)n3C)n2Cc2ccccc2Cl)CC1 do in these assays?
KB-V1 MDR tox: inactive; HT1080NT lethal: -1%; KB-3-1 tox: inactive; HT1080 IDH1KD tx: 9%; TDP1 cell CPT: -21%; TDP1 cell noCPT: 13%

What do the screens show for `COC(=O)c1ccc(N2CCCCC2)c(NS(=O)(=O)c2ccc(C)cc2)c1`?
KB-V1 MDR tox: inconclusive; HT1080NT lethal: -9%; KB-3-1 tox: inactive; HT1080 IDH1KD tx: 2%; TDP1 cell CPT: 16µM*; TDP1 cell noCPT: inconclusive

What do the screens show for `CCOc1ccc(OCCC(=O)OCC(=O)N(CC)c2c(N)n(Cc3ccccc3)c(=O)[nH]c2=O)cc1`?
KB-V1 MDR tox: inconclusive; HT1080NT lethal: 3%[9.24 µM]; KB-3-1 tox: inactive; HT1080 IDH1KD tx: -7%; TDP1 cell CPT: inconclusive; TDP1 cell noCPT: inconclusive

Results for Cc1cccc(-c2noc(CN(C(=O)COc3ccc(C(C)C)cc3)C(C)C)n2)c1 ?
KB-V1 MDR tox: inactive; KB-3-1 tox: inactive; TDP1 cell CPT: inconclusive; TDP1 cell noCPT: 16µM*

How did COc1ccc(-c2nc(CSCC(=O)NCc3ccc4c(c3)OCO4)c(C)o2)cc1OC do in these assays?
KB-V1 MDR tox: inactive; HT1080NT lethal: 5%; KB-3-1 tox: inactive; HT1080 IDH1KD tx: 3%; TDP1 cell CPT: inconclusive; TDP1 cell noCPT: inconclusive

How did COc1ccc(-c2csc(NC(=S)NC(=O)c3cccs3)n2)cc1OC do in these assays?
KB-V1 MDR tox: inactive; HT1080NT lethal: -24%; KB-3-1 tox: inactive; HT1080 IDH1KD tx: -28%; TDP1 cell CPT: 15µM*; TDP1 cell noCPT: 12µM*

What do the screens show for `Cc1cc(=O)nc2c3ccccc3n(CC(=O)NC(C)c3ccc4c(c3)OCCO4)n12` (stereo not given)?
KB-V1 MDR tox: inactive; HT1080NT lethal: -11%; KB-3-1 tox: inactive; HT1080 IDH1KD tx: -5%; TDP1 cell CPT: inconclusive; TDP1 cell noCPT: -17%

How did CC(=O)Nc1ccc(C=C(C(C)=O)C(C)=O)cc1 do in these assays?
KB-V1 MDR tox: inactive; HT1080NT lethal: -12%; KB-3-1 tox: inactive; HT1080 IDH1KD tx: -16%; TDP1 cell CPT: -24%; TDP1 cell noCPT: inconclusive

What do the screens show for `O=C(NNC(=O)c1cccc(S(=O)(=O)N2CCc3ccccc32)c1)c1ccccc1`?
KB-V1 MDR tox: inconclusive; HT1080NT lethal: -7%; KB-3-1 tox: inconclusive; HT1080 IDH1KD tx: inconclusive; TDP1 cell CPT: inconclusive; TDP1 cell noCPT: 5.2µM*

Results for CCOC(=O)N1CCN(c2cc3[nH]c(=S)[nH]c3cc2F)CC1 ?
KB-V1 MDR tox: inactive; HT1080NT lethal: 9%; KB-3-1 tox: inactive; HT1080 IDH1KD tx: 26%; TDP1 cell CPT: inconclusive; TDP1 cell noCPT: 2%

What do the screens show for `CC(C)Cn1c(C(C)C)nc([N+](=O)[O-])c1Sc1ccc(Cl)cn1`?
KB-V1 MDR tox: inconclusive; HT1080NT lethal: -2%; KB-3-1 tox: inconclusive; HT1080 IDH1KD tx: -13%; TDP1 cell CPT: inconclusive; TDP1 cell noCPT: inconclusive

How did Cc1ccc(NC(=O)c2sc3nc(C)nc(N4CCN(c5ccccn5)CC4)c3c2C)c(C)c1 do in these assays?
KB-V1 MDR tox: inactive; HT1080NT lethal: -4%; KB-3-1 tox: inactive; HT1080 IDH1KD tx: -9%; TDP1 cell CPT: -26%; TDP1 cell noCPT: inconclusive

What do the screens show for `CCN(CC)c1ccc2cc(C(=O)Nc3ccccn3)c(=O)oc2c1`?
KB-V1 MDR tox: inactive; HT1080NT lethal: 26%; KB-3-1 tox: inactive; HT1080 IDH1KD tx: 8%; TDP1 cell CPT: 4.5µM*!; TDP1 cell noCPT: inconclusive

How did CCN(C(=O)CSc1nnc(-c2cccs2)o1)C1CCS(=O)(=O)C1 (stereo not given) do in these assays?
KB-V1 MDR tox: inactive; HT1080NT lethal: 2%; KB-3-1 tox: inactive; HT1080 IDH1KD tx: 0%; TDP1 cell CPT: -1%; TDP1 cell noCPT: 4%

What do the screens show for `N#Cc1c(/N=C/c2ccccc2)oc(-c2ccccc2)c1-c1ccccc1`?
KB-V1 MDR tox: inactive; HT1080NT lethal: 0%; KB-3-1 tox: inactive; HT1080 IDH1KD tx: -7%; TDP1 cell CPT: inconclusive; TDP1 cell noCPT: inconclusive

What do the screens show for `COc1cc(C(=O)N2CCN(C(=O)c3cc(-c4ccc(Br)cc4)n[nH]3)CC2)cc(OC)c1OC`?
KB-V1 MDR tox: inactive; HT1080NT lethal: 4%; KB-3-1 tox: inactive; HT1080 IDH1KD tx: -2%; TDP1 cell CPT: 21µM*; TDP1 cell noCPT: 26µM*

What do the screens show for `O=C(Cn1cnc2sc(-c3ccccc3)cc2c1=O)NCc1ccco1`?
KB-V1 MDR tox: inconclusive; HT1080NT lethal: inconclusive; KB-3-1 tox: 18µM*; HT1080 IDH1KD tx: inconclusive; TDP1 cell CPT: 6.5µM*; TDP1 cell noCPT: 5.8µM*

How did COc1ccc(CCN=C(C)c2cc(C)c(C)cc2O)cc1OC do in these assays?
KB-V1 MDR tox: inactive; HT1080NT lethal: 7%; KB-3-1 tox: inactive; HT1080 IDH1KD tx: 5%; TDP1 cell CPT: 10%; TDP1 cell noCPT: 4%

What do the screens show for `CCn1c(SCC(=O)c2ccccc2)nnc1-c1cccs1`?
KB-V1 MDR tox: inconclusive; HT1080NT lethal: 0%; KB-3-1 tox: inactive; HT1080 IDH1KD tx: 13%; TDP1 cell CPT: -19%; TDP1 cell noCPT: -7%

How did COc1ccc(C)cc1NC(=O)c1sc2ncnc(N3CCN(c4ccccn4)CC3)c2c1C do in these assays?
KB-V1 MDR tox: inactive; HT1080NT lethal: 7%; KB-3-1 tox: inactive; HT1080 IDH1KD tx: 13%; TDP1 cell CPT: 16µM*; TDP1 cell noCPT: 18µM*

Results for N=c1n(CCO)c2ccccc2n1Cc1ccccc1F ?
KB-V1 MDR tox: inactive; KB-3-1 tox: inactive; TDP1 cell CPT: inconclusive; TDP1 cell noCPT: inconclusive

How did CS(=O)(=O)N(CC(=O)N1CCOCC1)c1cccc(Cl)c1 do in these assays?
KB-V1 MDR tox: inactive; HT1080NT lethal: 0%; KB-3-1 tox: inactive; HT1080 IDH1KD tx: -6%; TDP1 cell CPT: -22%; TDP1 cell noCPT: -1%

Results for COc1cc2cc(C)c3nnc(SCC(=O)Nc4cc(C)on4)n3c2cc1OC ?
KB-V1 MDR tox: inactive; HT1080NT lethal: 6%; KB-3-1 tox: inactive; HT1080 IDH1KD tx: 1%; TDP1 cell CPT: -3%; TDP1 cell noCPT: inconclusive

How did O=C(c1ccc(Br)cc1)C(CN1CCOCC1)c1ccccc1 (stereo not given) do in these assays?
KB-V1 MDR tox: inconclusive; HT1080NT lethal: 10µM*; KB-3-1 tox: inconclusive; HT1080 IDH1KD tx: 7.3µM*; TDP1 cell CPT: 1.3µM*; TDP1 cell noCPT: 2.1µM*

What do the screens show for `Cc1cc(C)c(S(=O)(=O)NCCS(=O)(=O)N2CCN(c3ccccc3)CC2)c(C)c1`?
TDP1 cell CPT: 23µM*; TDP1 cell noCPT: 18µM*
